Measurements published in PubChem BioAssay (EPA / NIEHS).
Results filed as inconclusive are left out. Active and inactive are the calls of the source. Rule for the calls: active = hit-call score of the fitted dose curve at least 0.9, where 1 is the maximum; inconclusive = response in the unintended direction; inactive = score below 0.9.

Experiments:
[1] = biological target: human Retinoic Acid Receptor beta (RARb), RARB (gene 5915) (UniProt P10826); assay: ATG_RARb_TRANS: Attagene TRANS-FACTORIAL HepG2 Assay for human Retinoic Acid Receptor beta (AID 2283004)
How it was run: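 HepG2 cells transiently transfected with multiplexed GAL4-UAS reporter units expressing chimeric NR–Gal4 fusions; 24 h compound exposure. Reporter mRNA quantified by RT-PCR, 6-FAM labelling, HpaI digestion and capillary electrophoresis; gain-of-signal fitted against DMSO baseline.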

[2] = biological target: Retinoic acid receptor alpha (Homo sapiens) (UniProt P10276); assay: ATG_RARa_TRANS: Attagene TRANS-FACTORIAL HepG2 Assay for human Retinoic Acid Receptor alpha (RARa) (AID 2283005)
How it was run: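 HepG2 cells transiently transfected with multiple reporter units expressing chimeric RARα-GAL4 fusion, with GAL4-UAS-driven reporters. After 24 h compound exposure, reporter mRNA induction quantified by RT-PCR and capillary electrophoresis with fluorescent labeling; gain-of-signal fitted relative to DMSO control.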

[3] = biological target: Peroxisome proliferator-activated receptor gamma (Homo sapiens) (UniProt P37231); assay: ATG_PPARg_TRANS: Attagene TRANS-FACTORIAL HepG2 Assay for human Peroxisome Proliferator-activated Receptor-gamma (PPARg) (AID 2283007)
How it was run: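 Chimeric NR-Gal4 transactivation is measured in transiently transfected HepG2 cells by reporter mRNA induction at 24 h. Detection uses RT-PCR with fluorescent labelling and capillary electrophoresis; DMSO defines baseline.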

[4] = biological target: human RAR-related Orphan Receptor beta (RORb), RORB (gene 6096) (UniProt Q92753); assay: ATG_RORb_TRANS: Attagene TRANS-FACTORIAL HepG2 Assay for human RAR-related Orphan Receptor beta (RORb) (AID 2283010)
How it was run: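 HepG2 cells transiently transfected with GAL4-UAS reporter units expressing chimeric NR-Gal4 protein; reporter mRNA measured 24 h after dosing by RT-PCR, 6-FAM labelling and capillary electrophoresis. Gain-of-signal fitted relative to DMSO baseline.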

[5] = biological target: human RAR-related Orphan Receptor gamma (RORg), RORC (gene 6097) (UniProt P51449); assay: ATG_RORg_TRANS: Attagene TRANS-FACTORIAL HepG2 Assay for human RAR-related Orphan Receptor gamma (RORg) (AID 2283011)
How it was run: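 Readout: reporter transcript induction (RT-PCR, fluorescent primer extension, capillary electrophoresis) after 24 h compound exposure of transiently transfected HepG2 cells carrying a RORg-Gal4 chimera and GAL4-UAS reporters; DMSO served as baseline, with increasing signal fitted.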

[6] = biological target: Retinoic acid receptor RXR-alpha (Homo sapiens) (UniProt P19793); assay: ATG_RXRa_TRANS: Attagene TRANS-FACTORIAL HepG2 Assay for human Retinoid X Receptor alpha (RXRa) (AID 2283012)
How it was run: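 HepG2 cells transiently transfected with GAL4-UAS reporter units and chimeric RXRa-Gal4 protein, treated 24 h. Reporter mRNA measured by RT-PCR, fluorescent labelling, HpaI digestion and capillary electrophoresis. Induction fitted against DMSO.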

[7] = biological target: human Retinoid X Receptor beta (RXRb), RXRB (gene 6257) (UniProt P28702); assay: ATG_RXRb_TRANS: Attagene TRANS-FACTORIAL HepG2 Assay for human Retinoid X Receptor beta (RXRb) (AID 2283013)
How it was run: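 HepG2 cells were transiently transfected with multiplexed GAL4-UAS reporters and a chimeric RXRb-Gal4 construct, then exposed for 24 h. Reporter mRNA was quantified by RT-PCR, FAM labeling, HpaI digestion and capillary electrophoresis; gain of signal was scored against DMSO.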

[8] = biological target: human Peroxisome Proliferator-activated Receptor delta (PPARd), PPARD (gene 5467) (UniProt Q03181); assay: ATG_PPARd_TRANS: Attagene TRANS-FACTORIAL HepG2 Assay for human Peroxisome Proliferator-activated Receptor delta (PPARd) (AID 2283002)
How it was run: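 Measured quantity: GAL4-UAS reporter transcript induction in HepG2 after 24 h chemical dosing, with NR-Gal4 chimeras supplied by transient transfection. Detection by RT-PCR and capillary electrophoresis; upward fit against DMSO.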

[9] = biological target: Nuclear receptor subfamily 1 group I member 2 (Homo sapiens) (UniProt O75469); assay: ATG_PXR_TRANS: Attagene TRANS-FACTORIAL HepG2 Assay for human Pregnane X Receptor (PXR) (AID 2283008)
How it was run: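 Read-out is fluorescence of labelled reporter cDNA fragments separated by capillary electrophoresis after RT-PCR and HpaI digestion. Source: HepG2 cells carrying PXR-GAL4/UAS reporter constructs, treated 24 h; activity fitted upward relative to DMSO.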

[10] = biological target: human Retinoic Acid Receptor gamma (RARg), RARG (gene 5916) (UniProt P13631); assay: ATG_RARg_TRANS: Attagene TRANS-FACTORIAL HepG2 Assay for human Retinoic Acid Receptor gamma (RARg) (AID 2283009)
How it was run: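 HepG2 transiently transfected with GAL4-UAS reporter units and chimeric NR-Gal4 constructs; 24 h compound exposure. Reporter mRNA quantified by RT-PCR, FAM labeling, HpaI digestion and capillary electrophoresis; gain-of-signal versus DMSO.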

[11] = biological target: human Peroxisome Proliferator-activated Receptor alpha (PPARa), PPARA (gene 5465) (UniProt Q07869); assay: ATG_PPARa_TRANS: Attagene TRANS-FACTORIAL HepG2 Assay for human Peroxisome Proliferator-activated Receptor alpha (PPARa) (AID 2283001)
How it was run: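 Gain-of-signal endpoint: reporter mRNA induction relative to DMSO, detected by fluorescent RT-PCR and capillary electrophoresis. HepG2 cells transiently carried GAL4-UAS-driven reporter units plus NR-Gal4 fusion; exposure lasted 24 h.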

[12] = biological target: human Thyroid Receptor alpha (THRa1), THRA (gene 7067) (UniProt P10827); assay: ATG_THRa1_TRANS: Attagene TRANS-FACTORIAL HepG2 Assay for human Thyroid Receptor alpha (THRa1) (AID 2283014)
How it was run: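 HepG2 cells transiently transfected with multiplexed GAL4-UAS reporter units for exogenous chimeric THRa1-Gal4; reporter mRNA measured 24 h after dosing by RT-PCR, 6-FAM labelling, HpaI digestion and capillary electrophoresis. Gain-of-signal fitted versus DMSO baseline.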

Measured: AC50

Chain of human Thyroid Receptor alpha (THRa1), THRA (gene 7067) (P10827 whole entry, looked up, the tested form may be a part): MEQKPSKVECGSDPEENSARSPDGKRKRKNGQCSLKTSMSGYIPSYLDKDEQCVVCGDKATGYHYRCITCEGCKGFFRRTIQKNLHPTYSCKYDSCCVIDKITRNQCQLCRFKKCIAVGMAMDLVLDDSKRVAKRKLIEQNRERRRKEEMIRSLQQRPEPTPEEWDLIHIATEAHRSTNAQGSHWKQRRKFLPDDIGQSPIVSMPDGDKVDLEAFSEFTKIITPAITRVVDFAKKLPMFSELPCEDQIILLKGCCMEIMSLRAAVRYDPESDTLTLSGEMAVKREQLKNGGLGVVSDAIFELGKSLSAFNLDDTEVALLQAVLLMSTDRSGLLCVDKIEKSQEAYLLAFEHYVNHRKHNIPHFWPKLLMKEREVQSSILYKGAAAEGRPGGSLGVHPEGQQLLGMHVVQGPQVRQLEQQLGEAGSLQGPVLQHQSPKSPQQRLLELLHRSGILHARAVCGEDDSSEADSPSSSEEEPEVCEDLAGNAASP
Chain of human Retinoic Acid Receptor beta (RARb), RARB (gene 5915) (P10826 whole entry, looked up, the tested form may be a part): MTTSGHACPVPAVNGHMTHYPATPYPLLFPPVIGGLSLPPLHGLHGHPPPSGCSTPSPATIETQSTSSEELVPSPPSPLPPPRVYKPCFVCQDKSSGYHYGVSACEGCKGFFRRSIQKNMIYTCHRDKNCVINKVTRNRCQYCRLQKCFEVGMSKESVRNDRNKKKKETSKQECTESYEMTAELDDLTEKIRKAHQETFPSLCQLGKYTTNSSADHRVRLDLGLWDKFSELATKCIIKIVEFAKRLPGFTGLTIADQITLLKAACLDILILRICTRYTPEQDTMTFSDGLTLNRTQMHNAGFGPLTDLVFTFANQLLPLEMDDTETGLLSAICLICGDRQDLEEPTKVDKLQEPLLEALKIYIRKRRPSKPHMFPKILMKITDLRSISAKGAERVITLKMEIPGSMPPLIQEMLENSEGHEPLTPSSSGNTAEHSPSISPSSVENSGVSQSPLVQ
Chain of human Peroxisome Proliferator-activated Receptor delta (PPARd), PPARD (gene 5467) (Q03181 whole entry, looked up, the tested form may be a part): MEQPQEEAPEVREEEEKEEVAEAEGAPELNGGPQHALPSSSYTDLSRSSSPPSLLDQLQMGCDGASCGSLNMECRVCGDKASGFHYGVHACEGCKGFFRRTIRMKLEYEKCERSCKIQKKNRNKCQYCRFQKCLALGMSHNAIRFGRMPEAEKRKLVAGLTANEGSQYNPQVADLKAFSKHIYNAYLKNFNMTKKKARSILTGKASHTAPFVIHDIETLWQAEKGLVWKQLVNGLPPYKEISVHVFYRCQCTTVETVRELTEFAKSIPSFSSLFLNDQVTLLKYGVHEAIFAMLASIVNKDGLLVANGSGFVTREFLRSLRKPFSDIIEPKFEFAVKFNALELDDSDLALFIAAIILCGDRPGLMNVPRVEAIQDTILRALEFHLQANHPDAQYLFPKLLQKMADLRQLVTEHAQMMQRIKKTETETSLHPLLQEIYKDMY
Chain of human RAR-related Orphan Receptor gamma (RORg), RORC (gene 6097) (P51449 whole entry, looked up, the tested form may be a part): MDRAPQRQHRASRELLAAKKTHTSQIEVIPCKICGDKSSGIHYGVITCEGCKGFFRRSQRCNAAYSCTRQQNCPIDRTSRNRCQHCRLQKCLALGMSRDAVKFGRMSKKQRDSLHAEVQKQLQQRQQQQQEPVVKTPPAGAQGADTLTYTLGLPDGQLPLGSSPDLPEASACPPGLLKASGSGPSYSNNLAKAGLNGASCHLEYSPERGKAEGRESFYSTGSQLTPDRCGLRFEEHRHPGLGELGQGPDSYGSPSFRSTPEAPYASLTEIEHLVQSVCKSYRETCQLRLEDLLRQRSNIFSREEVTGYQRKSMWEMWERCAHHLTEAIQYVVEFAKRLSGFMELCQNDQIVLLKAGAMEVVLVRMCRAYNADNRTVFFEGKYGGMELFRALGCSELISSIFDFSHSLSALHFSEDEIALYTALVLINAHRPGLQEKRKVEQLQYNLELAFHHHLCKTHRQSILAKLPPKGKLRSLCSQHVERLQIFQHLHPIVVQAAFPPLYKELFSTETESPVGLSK
Chain of human Retinoic Acid Receptor gamma (RARg), RARG (gene 5916) (P13631 whole entry, looked up, the tested form may be a part): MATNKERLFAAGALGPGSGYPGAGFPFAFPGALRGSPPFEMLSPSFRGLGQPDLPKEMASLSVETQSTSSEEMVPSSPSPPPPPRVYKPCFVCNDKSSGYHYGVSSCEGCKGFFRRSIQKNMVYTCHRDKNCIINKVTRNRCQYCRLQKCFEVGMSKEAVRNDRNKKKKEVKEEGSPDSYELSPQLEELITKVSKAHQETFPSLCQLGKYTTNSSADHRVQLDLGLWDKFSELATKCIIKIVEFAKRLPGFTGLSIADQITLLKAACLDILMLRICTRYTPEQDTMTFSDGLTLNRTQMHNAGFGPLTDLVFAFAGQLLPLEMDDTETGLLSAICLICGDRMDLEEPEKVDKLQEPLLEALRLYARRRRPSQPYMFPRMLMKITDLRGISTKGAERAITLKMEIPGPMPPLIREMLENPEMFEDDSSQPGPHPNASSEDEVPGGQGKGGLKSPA
Chain of Retinoic acid receptor RXR-alpha (Homo sapiens) (P19793 whole entry, looked up, the tested form may be a part): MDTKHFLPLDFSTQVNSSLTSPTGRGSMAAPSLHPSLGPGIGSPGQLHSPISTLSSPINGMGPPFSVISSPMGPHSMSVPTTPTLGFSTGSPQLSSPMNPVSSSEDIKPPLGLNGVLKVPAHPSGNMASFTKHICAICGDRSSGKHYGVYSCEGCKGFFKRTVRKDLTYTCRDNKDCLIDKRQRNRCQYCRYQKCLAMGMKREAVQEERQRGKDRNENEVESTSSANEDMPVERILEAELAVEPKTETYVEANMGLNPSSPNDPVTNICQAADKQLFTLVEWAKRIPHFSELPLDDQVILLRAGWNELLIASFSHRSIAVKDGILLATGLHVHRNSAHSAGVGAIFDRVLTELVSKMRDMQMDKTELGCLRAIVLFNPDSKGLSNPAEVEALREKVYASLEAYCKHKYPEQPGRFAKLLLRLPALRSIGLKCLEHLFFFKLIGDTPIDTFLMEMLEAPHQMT
Chain of human Retinoid X Receptor beta (RXRb), RXRB (gene 6257) (P28702 whole entry, looked up, the tested form may be a part): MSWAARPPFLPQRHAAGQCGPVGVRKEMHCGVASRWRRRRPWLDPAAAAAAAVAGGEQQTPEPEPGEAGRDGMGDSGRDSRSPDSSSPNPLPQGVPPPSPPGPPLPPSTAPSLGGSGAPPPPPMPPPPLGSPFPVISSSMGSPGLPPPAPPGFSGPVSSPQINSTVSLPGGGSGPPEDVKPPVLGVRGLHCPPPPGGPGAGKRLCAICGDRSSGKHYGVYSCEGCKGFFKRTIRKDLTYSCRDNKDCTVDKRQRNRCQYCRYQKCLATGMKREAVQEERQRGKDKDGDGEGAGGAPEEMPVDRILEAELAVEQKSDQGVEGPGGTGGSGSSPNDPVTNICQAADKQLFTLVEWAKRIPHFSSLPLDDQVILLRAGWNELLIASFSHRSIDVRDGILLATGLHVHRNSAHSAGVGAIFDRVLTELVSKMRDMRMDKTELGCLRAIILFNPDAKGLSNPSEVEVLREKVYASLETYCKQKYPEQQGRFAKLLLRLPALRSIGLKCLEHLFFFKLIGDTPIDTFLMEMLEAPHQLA
Chain of Nuclear receptor subfamily 1 group I member 2 (Homo sapiens) (O75469 whole entry, looked up, the tested form may be a part): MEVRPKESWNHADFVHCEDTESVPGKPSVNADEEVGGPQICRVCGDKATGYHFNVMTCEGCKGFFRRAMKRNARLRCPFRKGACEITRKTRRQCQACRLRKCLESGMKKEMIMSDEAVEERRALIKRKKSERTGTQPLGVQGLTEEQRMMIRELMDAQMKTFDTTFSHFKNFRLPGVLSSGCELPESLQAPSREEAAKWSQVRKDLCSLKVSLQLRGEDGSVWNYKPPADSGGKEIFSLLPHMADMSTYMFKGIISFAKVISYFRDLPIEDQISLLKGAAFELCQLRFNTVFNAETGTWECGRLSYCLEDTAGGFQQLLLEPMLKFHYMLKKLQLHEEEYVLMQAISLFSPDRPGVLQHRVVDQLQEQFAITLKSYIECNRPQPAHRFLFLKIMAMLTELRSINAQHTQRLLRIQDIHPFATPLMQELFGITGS
Chain of human RAR-related Orphan Receptor beta (RORb), RORB (gene 6096) (Q92753 whole entry, looked up, the tested form may be a part): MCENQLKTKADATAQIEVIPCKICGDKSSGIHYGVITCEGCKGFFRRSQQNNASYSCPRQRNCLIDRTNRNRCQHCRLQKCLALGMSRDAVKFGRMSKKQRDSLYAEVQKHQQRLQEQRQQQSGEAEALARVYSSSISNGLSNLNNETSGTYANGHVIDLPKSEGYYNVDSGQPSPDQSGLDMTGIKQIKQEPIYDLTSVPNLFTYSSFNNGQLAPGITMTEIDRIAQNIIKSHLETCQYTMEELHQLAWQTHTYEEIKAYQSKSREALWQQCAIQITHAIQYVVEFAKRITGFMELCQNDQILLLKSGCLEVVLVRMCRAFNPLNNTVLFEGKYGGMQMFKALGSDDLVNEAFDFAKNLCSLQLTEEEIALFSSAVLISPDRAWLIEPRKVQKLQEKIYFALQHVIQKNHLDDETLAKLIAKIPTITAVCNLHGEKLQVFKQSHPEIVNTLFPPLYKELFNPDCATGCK
Chain of Retinoic acid receptor alpha (Homo sapiens) (P10276 whole entry, looked up, the tested form may be a part): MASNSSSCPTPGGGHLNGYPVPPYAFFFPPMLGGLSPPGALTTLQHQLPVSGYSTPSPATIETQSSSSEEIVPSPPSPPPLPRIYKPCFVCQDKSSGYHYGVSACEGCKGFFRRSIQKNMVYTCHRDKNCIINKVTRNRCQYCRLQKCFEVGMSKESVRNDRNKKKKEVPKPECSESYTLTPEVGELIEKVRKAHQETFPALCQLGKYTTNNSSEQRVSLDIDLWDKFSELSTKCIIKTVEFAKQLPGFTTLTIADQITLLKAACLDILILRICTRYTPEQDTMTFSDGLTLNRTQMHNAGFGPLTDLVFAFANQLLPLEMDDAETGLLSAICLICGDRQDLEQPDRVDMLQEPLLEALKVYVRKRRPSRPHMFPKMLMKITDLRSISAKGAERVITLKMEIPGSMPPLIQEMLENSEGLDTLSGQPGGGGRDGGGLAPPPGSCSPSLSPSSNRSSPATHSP

O=c1cccc[nH]1
inactive: [1] | [2] | [3] | [4] | [5] | [6] | [7]

CO[Si](CCCOCC1CO1)(OC)OC (stereo not given)
inactive: [8] | [5]

O=C1OC(=O)c2ccc3c4c(ccc1c24)C(=O)OC3=O
inactive: [8] | [3] | [9] | [5]

CCc1cc(Cc2cc(CC)c(N)c(CC)c2)cc(CC)c1N
active: [3] 886 nM | [9] 1080 nM
inactive: [8] | [10] | [4] | [6]

CC(C)=CCCC(C)O (stereo not given)
inactive: [3] | [7]

CCOCN(C(=O)CS(=O)(=O)O)c1c(C)cccc1CC
inactive: [1] | [3] | [9] | [10] | [4] | [5]

CN(C)C(C)(C)CO
inactive: [8] | [9] | [5] | [6]

CCOC(OCC)OCC
inactive: [8] | [2] | [4] | [5]

N#CCCOCCC#N
inactive: [2] | [3] | [9] | [10] | [5] | [6]

OCCCc1cccnc1
inactive: [8] | [2] | [3] | [9] | [10] | [5] | [7]

CCC(C)CO (stereo not given)
inactive: [11] | [9] | [10] | [4] | [6] | [12]

Cc1ccc(O)cn1
inactive: [8] | [3] | [9] | [5]

OCCC(O)CO (stereo not given)
inactive: [10] | [6] | [7] | [12]

COCCOCCC[Si](C)(O[Si](C)(C)C)O[Si](C)(C)C
inactive: [8] | [1] | [3] | [10] | [5] | [6]
active: [9] 1470 nM | [7] 33400 nM

CC(C)C(=O)OCc1ccccc1
inactive: [11] | [4] | [6]

CC(C)(C)c1cc(Cc2cc(C(C)(C)C)c(O)c(C(C)(C)C)c2)cc(C(C)(C)C)c1O
active: [9] 631 nM
inactive: [1] | [2] | [3] | [10] | [6] | [12]

C=CCOC(=O)CC(C)C
inactive: [4] | [5]

CC1=CCC2C(=O)OC(=O)C2C1 (stereo not given)
inactive: [11] | [10]

Cc1cccc(C)n1
inactive: [1] | [3] | [9] | [5]

CCOCOCC
inactive: [8] | [1] | [2] | [10] | [6]

COC(=O)c1ccc(C=O)cc1
inactive: [11] | [4] | [5]

O=S(=O)(O)c1ccc(Cl)cc1
inactive: [8] | [3] | [4]

CCCCCCCCCc1ccc(OCCO)cc1
inactive: [8] | [10] | [6] | [12]
active: [9] 732 nM

O=c1[nH]cccc1O
inactive: [1] | [2] | [3] | [10] | [4] | [5] | [12]

CC(=O)CCC(C)C
inactive: [2] | [9] | [10] | [5]

Nc1c(Br)cc([N+](=O)[O-])cc1Br
inactive: [8] | [3] | [10] | [4] | [5] | [6]
active: [9] 26800 nM

CC(C)(C)c1cc(CCC(=O)OCC(COC(=O)CCc2cc(C(C)(C)C)c(O)c(C(C)(C)C)c2)(COC(=O)CCc2cc(C(C)(C)C)c(O)c(C(C)(C)C)c2)COC(=O)CCc2cc(C(C)(C)C)c(O)c(C(C)(C)C)c2)cc(C(C)(C)C)c1O
inactive: [8] | [4] | [5]

Brc1ccccn1
inactive: [1] | [3] | [9] | [4] | [5]
